In PubChem BioAssay (NCATS):
Inconclusive results are not listed. Active and inactive are the calls of the source. Calls follow the shape of the dose curve; as a rule, active = well fitted curve in the direction sought with a large enough effect in the signal ratio; inconclusive = small, poorly fitted or top-dose-only effect, or a change in a side signal; inactive = no such curve, though single readings can be large or run the other way; the % refers to the signal ratio.

Molecular target: Tumor necrosis factor (Homo sapiens) (UniProt P01375)
Sequence (P01375 whole entry, looked up): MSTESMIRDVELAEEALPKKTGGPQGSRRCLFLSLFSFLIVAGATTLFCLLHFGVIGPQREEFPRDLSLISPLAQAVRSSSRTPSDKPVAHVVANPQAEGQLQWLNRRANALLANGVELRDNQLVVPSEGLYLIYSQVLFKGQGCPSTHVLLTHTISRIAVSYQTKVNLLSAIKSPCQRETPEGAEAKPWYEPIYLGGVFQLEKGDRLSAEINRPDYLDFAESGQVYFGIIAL
Assay: qHTS assay to identify small molecules that stimulate Tumor Necrosis Factor-alpha (TNF-alpha) secretion (AID 651757); as to activation (TNF-alpha secretion): 0% is about no effect
Conditions: Human cells, HTRF 665/615 ratio; series mostly up to 92.2 µM; activation (TNF-alpha secretion): at the top concentration
Excerpt: National Center for Advancing Translational Sciences [NCATS]
NIH Chemical Genomics Center [NCGC]
National Institutes of Environmental Health Sciences [NIEHS]
National Toxicology Program [NTP]
Tumor Necrosis Factor-alpha (TNF-alpha), a secreted cytokine, plays an important role in inflammatory diseases and immune disorders. TNF-alpha, a 17 kDa cytokine, is mainly secreted by activated macrophages and monocytes in response to several inflammatory and immunological stimuli. To study the effect of environmental chemicals on TNF-alpha secretion, a homogeneous TNF-alpha assay was developed using Time Resolved fluorescence (HTRF) technology based on Time Resolved Fluorescent Resonance Energy Transfer (TR-FRET) (Leister et al., Current Chemical Genomics, 5:21-29, 2011). This assay allows measuring TNF-alpha secreted from the cells in a 1536-well plate format.
THP-1 cells were dispensed at 3000 cells/5ul/well in 1536-well white solid plates. After addition of 23 nl of compound, positive controls and DMSO only, the assay plates were incubated at 37 C for 17 hrs, followed by addition of 5 uLof mixture of cryptate labeled and XL665 labeled anti-TNF-alpha antibodies. After the assay plates were incubated at room temperature for 3 hr, the plates were measured by an EnVision plate reader.
Potency is read from the fitted curve at half-maximal effect.

Row | SMILES | activation (TNF-alpha secretion) | Potency
1 | Nc1c(Cl)cc(Cl)cc1Cl | -0.123% (inactive) | 
2 | O=C(Cl)c1ccccc1[N+](=O)[O-] | 0.739% (inactive) | 
3 | O=P(O)(OCc1ccccc1)OCc1ccccc1 | 0.191% (inactive) | 
4 | O=C(O)c1ccc(C(=O)O)cc1 | -0.132% (inactive) | 
5 | CC(C)(C)OCC1CO1 (stereo not given) | 0.391% (inactive) | 
6 | CCCCCCCCN | -0.0873% (inactive) | 
7 | C=Cc1ccccn1 | -0.066% (inactive) | 
8 | Nc1ccc(Cl)cc1[N+](=O)[O-] | -0.364% (inactive) | 
9 | CCC(C)=O | -0.0298% (inactive) | 
10 | CCCCOCCOCCSC#N | -0.311% (inactive) | 
11 | O=C(O)c1cccc(Cl)c1Cl | -0.851% (inactive) | 
12 | CNc1ccccc1 | -0.0829% (inactive) | 
13 | CC(C)(O)CCC(C)(C)O | 0.653% (inactive) | 
14 | O=C(O)c1ccc(Cl)c(Cl)c1 | 0.0819% (inactive) | 
15 | C=C(C)C(=O)OCCCCCCCCCC | -0.0862% (inactive) | 
16 | CNc1ccc([N+](=O)[O-])cc1 | -0.328% (inactive) | 
17 | C=C(C)C(=O)OC | 0.346% (inactive) | 
18 | CCCCOCCOCCOCCCC | 0.256% (inactive) | 
19 | CC(=O)Nc1ccccc1C | 0.762% (inactive) | 
20 | C1CCC2OC2C1 (stereo not given) | 0.379% (inactive) | 

Row | SMILES | activation (TNF-alpha secretion) | Potency
21 | Cc1ccc(C#N)cc1 | 0.346% (inactive) | 
22 | CC(=O)c1ccc([N+](=O)[O-])cc1 | 0.529% (inactive) | 
23 | Cc1ccccc1Br | -0.584% (inactive) | 
24 | CC(=O)OC(C)=O | 0.0961% (inactive) | 
25 | COC(=O)c1ccccc1 | -0.0018% (inactive) | 
26 | CCC(C)O (stereo not given) | 0.362% (inactive) | 
27 | O=[N+]([O-])c1cccc(C(F)(F)F)c1 | -0.162% (inactive) | 
28 | C[C@@H]1CC2(OC3C[C@@]4(C)C5=CC[C@H]6C(C)(C)C(O[C@@H]7OC[C@@H](O)[C@H](O)[C@H]7O)CC[C@@]67C[C@@]57CC[C@]4(C)C31)OC(O)C1(C)OC21 (stereo not given in full) | 0.724% (inactive) | 
29 | CCc1ccccc1O | 0.427% (inactive) | 
30 | CCCCC(CC)C(=O)O (stereo not given) | 0.311% (inactive) | 
31 | COC(=O)CS | -0.451% (inactive) | 
32 | O=C(O)c1cc(Cl)cc(Cl)c1 | 0.0464% (inactive) | 
33 | CCN(C(=O)N(CC)c1ccccc1)c1ccccc1 | -0.0199% (inactive) | 
34 | Cc1ccc(C)c([N+](=O)[O-])c1 | -0.88% (inactive) | 
35 | CC(C)(C)OC=O | -0.0663% (inactive) | 
36 | COc1cccc2sc(N)nc12 | 0.228% (inactive) | 
37 | Cc1ccc2nc(-c3ccc(N)cc3)sc2c1S(=O)(=O)O |  | 8.41 µM (active)
38 | CCOCC(=O)O | 0.0704% (inactive) | 
39 | Cc1ccc2ccccc2c1[N+](=O)[O-] | 0.217% (inactive) | 
40 | O=C(O)c1ccccc1C(=O)O | -0.0431% (inactive) | 
